Measurements: PubChem BioAssay (EPA / NIEHS)
Inconclusive results are not listed. The source made the active and inactive calls. Rule for the calls: active = hit-call score of the fitted dose curve at least 0.9, where 1 is the maximum; inconclusive = response in the unintended direction; inactive = score below 0.9.

What was measured:
[1] = target: Cellular tumor antigen p53 (Homo sapiens) (UniProt P04637); assay: TOX21_p53_BLA_p3_ratio: Tox21 HCT-116 p53 Agonism Beta-lactamase Assay, Ratio, Phase 3 (AID 2283596)
In short: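 HCT116 p53-bla cells (4000/well) given compound in DMSO (217-fold dilution) after 5 h, incubated 16 h at 37C. CCF4-AM substrate 2 h at room temperature; 460/530 nm emission ratio, gain fitted against DMSO.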

[2] = TOX21_p53_BLA_p4_viability: Viability Assessment in the Tox21 HCT-116 p53 Agonism Beta-lactamase Assay, Phase 4 (AID 2283597);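 note: hits lower the luminescence signal meaning cytotoxicity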
In short: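 Following a 16 h exposure at 37C, the treated HCT116 wells were first read for the FRET ratio. They were then lysed with CellTiter-Glo, and ATP luminescence was recorded after 30 min at room temperature.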

[3] = TOX21_p53_BLA_p5_viability: Viability Assessment in the Tox21 HCT-116 p53 Agonism Beta-lactamase Assay, Phase 5 (AID 2283600)
In short: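 After the 460/530 nm beta-lactamase measurement, the wells received an ATP-detection luciferase reagent; signal was read 30 min later at RT. Compound treatment lasted 16 h on cells pre-incubated 5 h post-seeding.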

[4] = target: Cellular tumor antigen p53 (Homo sapiens) (UniProt P04637); assay: TOX21_p53_BLA_p4_ratio: Tox21 HCT-116 p53 Agonism Beta-lactamase Assay, Ratio, Phase 4 (AID 2283601)
In short: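 HCT116 cells carrying an inducible beta-lactamase reporter were plated at 4000 cells/well, rested 5 h, then exposed to compounds in DMSO (217-fold dilution) for 16 h at 37C. CCF4-AM substrate was loaded 2 h at room temperature; 460/530 nm emission ratio scored gain-of-signal versus DMSO.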

[5] = target: Cellular tumor antigen p53 (Homo sapiens) (UniProt P04637); assay: TOX21_p53_BLA_p5_ratio: Tox21 HCT-116 p53 Agonism Beta-lactamase Assay, Ratio, Phase 5 (AID 2283599)
In short: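 HCT-116 cells carrying a p53-inducible beta-lactamase reporter were seeded at 4000 cells/well and dosed after 5 h with compound in DMSO (217-fold dilution). After 16 h at 37C, CCF4-AM substrate was added for 2 h, and the 460/530 nm emission ratio was scored as gain-of-signal versus DMSO.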

Cellular tumor antigen p53 (Homo sapiens), sequence (P04637 whole entry, looked up): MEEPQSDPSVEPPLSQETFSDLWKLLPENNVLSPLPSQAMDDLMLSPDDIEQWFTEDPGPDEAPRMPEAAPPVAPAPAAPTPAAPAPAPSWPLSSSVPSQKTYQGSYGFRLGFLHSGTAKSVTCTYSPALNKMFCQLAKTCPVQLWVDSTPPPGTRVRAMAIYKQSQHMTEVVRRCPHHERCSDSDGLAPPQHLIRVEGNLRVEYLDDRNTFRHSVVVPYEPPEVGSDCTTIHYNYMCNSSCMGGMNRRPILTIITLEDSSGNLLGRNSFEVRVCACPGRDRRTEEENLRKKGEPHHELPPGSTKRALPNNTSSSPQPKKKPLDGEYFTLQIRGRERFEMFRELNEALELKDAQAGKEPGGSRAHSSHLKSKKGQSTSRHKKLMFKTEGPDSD

| Structure (SMILES) | outcome [1] | outcome [2] | outcome [3] | outcome [4] | outcome [5] |
| --- | --- | --- | --- | --- | --- |
| CCN(CCCc1ccccc1)CCCc1ccccc1 | inactive | inactive | inactive | inactive |  |
| CCOc1cc(N)c(Cl)cc1C(=O)NCC1CN(Cc2ccc(F)cc2)CCO1 (stereo unspecified) | inactive |  | inactive | inactive |  |
| CN1CCC(=C2c3ccccc3CCc3sccc32)CC1 |  | inactive |  |  |  |
| C[C@H]1[C@H](NC(=O)C(=NOC(C)(C)C(=O)O)c2csc(N)n2)C(=O)N1S(=O)(=O)O | inactive |  |  | inactive |  |
| Cc1ccc(N)cc1[N+](=O)[O-] | inactive |  |  | inactive |  |
| CC(C(=O)O)c1ccc(CC2CCCC2=O)cc1 (stereo unspecified) |  | inactive | inactive | inactive | inactive |
| CCc1c(C)[nH]c2c1C(=O)C(CN1CCOCC1)CC2 (stereo unspecified) | inactive |  |  | inactive | inactive |
| C[C@H](O)C(=O)Nc1c(I)c(C(=O)NC(CO)CO)c(I)c(C(=O)NC(CO)CO)c1I | inactive |  |  | inactive | inactive |
| C1=C\CC/C=C\CC/1 | inactive |  | inactive |  |  |
| ClCCl |  | inactive |  |  | inactive |
